In PubChem BioAssay:
Values joined by “and” are separate entries in the source; they are usually repeats but may differ in a detail not shown here. Equal values may be shown once. Active and inactive are the calls of the source.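 Rule for the calls, unless noted: active = thallium flux through the channel raised or lowered by more than 3 SD from vehicle-only wells, actives on both sides; inactive = the rest.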

Key:
F380Y = experiment: BK channel mutant inhibitors and activators – cell-based, U2OS BacMam, thallium flux, beta subunits, selectivity assay, profiling panel (AID 1259406); settings: U2OS BacMam BK variants, at 30 µM;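 note: initial slope of Thallos dye fluorescence rise after thallium is added; log ratio against the mean of 0.3% DMSO vehicle wells on the same plate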
F380Y/beta1 = experiment: as above; settings: U2OS BacMam BK variants, at 30 µM
F380Y/beta2Delta = experiment: as above; settings: U2OS BacMam BK variants, at 30 µM
F380Y/beta4 = experiment: as above; settings: U2OS BacMam BK variants, at 30 µM
[1] = biological target: Calcium-activated potassium channel subunit alpha-1 (Homo sapiens) + Leucine-rich repeat-containing protein 26 (Homo sapiens) (UniProt Q12791+Q2I0M4); experiment: as above; settings: U2OS BacMam BK variants, F380Y/Slo1WT/gamma1, at 30 µM
R275C = experiment: as above; settings: U2OS BacMam BK variants, at 30 µM
R275C/beta1 = experiment: as above; settings: U2OS BacMam BK variants, at 30 µM
R275C/beta2Delta = experiment: as above; settings: U2OS BacMam BK variants, at 30 µM
R275C/beta4 = experiment: as above; settings: U2OS BacMam BK variants, at 30 µM
R275C/Slo1WT/beta2 = experiment: as above; settings: U2OS BacMam BK variants, at 30 µM
[2] = P. berghei load reduction in hepatocytes – cell-based, HepG2, luciferase luminescence, HepG2 viability, primary screen (AID 624349; in the data active = parasite load remaining mostly below about 12%, no sharp cut-off; inactive = mostly above about 10%;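 note: 100% = mean of DMSO negative control wells on the same plate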); settings: P. berghei liver stage in HepG2, luciferase luminescence, concentration not given here; parasite load remaining: stronger effect = lower value; viability: measured here: HepG2 viability without parasites
[3] = signal quenchers or enhancers, Cy5 substrate/SSB – biochemical, NIH Clinical Collection, E. coli SSB, artefact control for HCV NS3 helicase inhibitor project (AID 743268; call rule not given here); settings: Cy5-oligo bound E. coli SSB, fluorescence interference
[4] = test system: Hepatitis C virus NS3 helicase; experiment: blockers of NS3h binding to DNA – biochemical, fluorescence polarization, NIH Clinical Collection, primary screen (AID 743270; call rule not given here); settings: NS3 helicase binding to Cy5-dT15 DNA, stronger effect = higher value, concentration not given here
[5] = biological target: Single-stranded DNA-binding protein (Escherichia coli (strain K12)) (UniProt P0AGE0); experiment: SSB-ssDNA binding inhibitors – biochemical, fluorescence polarization, NIH Clinical Collection, counter-screen for HCV NS3 helicase inhibitor project (AID 743271; in the data active = inhibition above about 28%); settings: E. coli SSB-DNA binding, stronger effect = higher value, concentration not given here
[6] = compounds distorting NS3 helicase fluorescence signal – biochemical, NIH Clinical Collection, artefact control for HCV NS3 helicase inhibitor project (AID 743272; call rule not given here;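 note: HCV NS3 helicase with a Cy5 labelled single stranded DNA probe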); settings: fluorescence interference counterscreen, HCV NS3 helicase assay; stronger effect = lower value
[7] = modulation of C. elegans fzo-1 (AID 1259413; call rule not given here;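 note: fzo-1 mutant C. elegans worms in liquid wells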); settings: C. elegans fzo-1 modulator screen, mean read-out; stronger effect = higher value
[8] = viability loss with induced miR-34 in A549 – imaging, A549 dox-inducible miR-34, nuclei and caspase counts, primary screen (AID 1347080;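 active = compounds whose cell count with miR-34 switched on is under 0.7 times the count with it off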); settings: A549 miR-34 inducible, Hoechst nuclei count, 48 h
[9] = EMT-state selective cytotoxicity in co-culture – imaging, PC-3E GFP, TEM4-18 mCherry, primary screen (AID 1345086;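 active = compounds killing one labelled cell type while sparing the other, by normalised counts and ratio limits, not self-fluorescent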;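 for all read-outs here: cells exposed to compound for 72 h before imaging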;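 for red/green cell ratio (normalised): normalised mesenchymal count divided by normalised epithelial count so high means epithelial killing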); settings: PC-3E GFP / TEM4-18 mCherry co-culture, imaging cell counts, at 1 µM; for red/green cell ratio (normalised): actives lie on both sides, counts scaled to control wells, 1 = unselective
[10] = MELAS cybrid and Rieske KO viability enhancers – cell-based, MELAS cybrids, Rieske KO mouse fibroblasts, CellTiter-Glo, primary screen (AID 1508586;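 active = mean z-score across replicates of 1.96 or higher in either the MELAS or the Rieske mutant cell line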;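 note: z relative to plate mean and SD of compound and empty wells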); settings: low glucose
[11] = stronger effect = lower value, cell number ratio, induced over uninduced
[12] = measured here: relative caspase fold change +Dox/-Dox
[13] = measured here: total cells with miR-34 induction, stronger effect = lower value
[14] = measured here: total cells without miR-34 induction
[15] = measured here: epithelial PC-3E GFP cell survival
[16] = measured here: mesenchymal TEM4-18 mCherry cell survival
[17] = MELAS cybrid survival, CellTiter-Glo 48 h, stronger effect = higher value
[18] = Rieske KO mouse fibroblast survival, CellTiter-Glo 72 h

Sequence of Calcium-activated potassium channel subunit alpha-1 (Homo sapiens) + Leucine-rich repeat-containing protein 26 (Homo sapiens) (Q2I0M4 whole entry, looked up, one chain of several): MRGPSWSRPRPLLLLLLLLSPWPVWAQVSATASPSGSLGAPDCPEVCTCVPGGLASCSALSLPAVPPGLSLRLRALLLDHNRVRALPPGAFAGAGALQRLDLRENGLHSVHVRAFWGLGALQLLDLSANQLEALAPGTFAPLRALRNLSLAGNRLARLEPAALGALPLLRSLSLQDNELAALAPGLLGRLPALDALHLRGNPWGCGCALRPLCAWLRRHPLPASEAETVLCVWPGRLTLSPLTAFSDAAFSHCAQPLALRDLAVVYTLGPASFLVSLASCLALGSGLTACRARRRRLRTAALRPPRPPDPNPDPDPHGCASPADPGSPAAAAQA

CCc1cc(C(=O)c2ccc(OC)cc2)c(NC(=O)CN2CCN(C)CC2)s1
inactive: log fold change Tl+ flux (F380Y) -0.0314 | log fold change Tl+ flux (F380Y/beta1) -0.0083 | log fold change Tl+ flux (F380Y/beta2Delta) -0.00202 | log fold change Tl+ flux (F380Y/beta4) -0.0121 | log fold change Tl+ flux [1] 0.0213 | log fold change Tl+ flux (R275C) -0.0119 | log fold change Tl+ flux (R275C/beta1) -0.00614 | log fold change Tl+ flux (R275C/beta2Delta) 0.00802 | log fold change Tl+ flux (R275C/beta4) 0.0372 | log fold change Tl+ flux (R275C/Slo1WT/beta2) -0.00941

CC(CCCCC(=O)Nc1ccc(C(F)(F)F)cc1)NCCc1cnc[nH]1 (configuration not stated)
inactive: parasite load remaining [2] 54.5% | fluorescence ratio [3] 0.96 | inhibition [4] -8.95% | inhibition [5] -4.33% | fluorescence ratio [6] 0.92 | mean signal [7] 233 | fold change [8, 11] 0.859 and 0.909 | log fold change Tl+ flux (F380Y) 0.0425 | log fold change Tl+ flux (F380Y/beta1) 0.0554 | log fold change Tl+ flux (F380Y/beta2Delta) -0.00659 | log fold change Tl+ flux (F380Y/beta4) -0.0291 | log fold change Tl+ flux [1] 0.0127 | log fold change Tl+ flux (R275C) -0.0675 | log fold change Tl+ flux (R275C/beta1) 0.0449 | log fold change Tl+ flux (R275C/beta2Delta) 0.0193 | log fold change Tl+ flux (R275C/beta4) 0.0332 | log fold change Tl+ flux (R275C/Slo1WT/beta2) 0.00571
10400 and 9060: cell count [8, 14]
1.55 and 0.779: fold change [8, 12]
8900 and 8240: cell count [8, 13]
67%: viability [2]

NCC(O)c1ccc(O)c(O)c1 (configuration not stated)
10900 and 7940: cell count [8, 13]
1.64 and 1.95: fold change [8, 12]
10800 and 8140: cell count [8, 14]
90.4%: viability [2]
1.16: normalised cell number [9, 15]
inactive: parasite load remaining [2] 46.6% | fluorescence ratio [3] 1.02 | inhibition [4] -2.27% | inhibition [5] 0.29% | fluorescence ratio [6] 0.99 | mean signal [7] 234 | red/green cell ratio (normalised) [9] 1.25 | fold change [8, 11] 1.01 and 0.975 | log fold change Tl+ flux (F380Y) -0.00325 | log fold change Tl+ flux (F380Y/beta1) 0.00151 | log fold change Tl+ flux (F380Y/beta2Delta) -0.00353 | log fold change Tl+ flux (F380Y/beta4) 0.0254 | log fold change Tl+ flux [1] 0.0514 | log fold change Tl+ flux (R275C) 0.0185 | log fold change Tl+ flux (R275C/beta1) 0.035 | log fold change Tl+ flux (R275C/beta2Delta) -0.0293 | log fold change Tl+ flux (R275C/beta4) 0.0502 | log fold change Tl+ flux (R275C/Slo1WT/beta2) 0.093
1.45: normalised cell number [9, 16]

C[C@@H](c1ncncc1F)[C@](O)(Cn1cncn1)c1ccc(F)cc1F
active: log fold change Tl+ flux [1] 0.106
2.46: fold change [8, 12]
9170: cell count [8, 14]
9140: cell count [8, 13]
0.93: normalised cell number [9, 15]
0.96: normalised cell number [9, 16]
75.1%: viability [2]
-0.0394: z-score [10, 18]
inactive: parasite load remaining [2] 100% | fluorescence ratio [3] 1.03 | inhibition [4] 3.56% | inhibition [5] -6.26% | fluorescence ratio [6] 1.02 | mean signal [7] 264 | red/green cell ratio (normalised) [9] 1.03 | fold change [8, 11] 0.997 | z-score [10, 17] 0.391 | log fold change Tl+ flux (F380Y) 0.0491 | log fold change Tl+ flux (F380Y/beta1) -0.0167 | log fold change Tl+ flux (F380Y/beta2Delta) 0.0265 | log fold change Tl+ flux (F380Y/beta4) 0.000651 | log fold change Tl+ flux (R275C) -0.0159 | log fold change Tl+ flux (R275C/beta1) 0.036 | log fold change Tl+ flux (R275C/beta2Delta) 0.0278 | log fold change Tl+ flux (R275C/beta4) -0.0222 | log fold change Tl+ flux (R275C/Slo1WT/beta2) -0.0193

CC(C)C[C@H](NC(=O)[C@@H](O)[C@H](N)Cc1ccccc1)C(=O)O
inactive: parasite load remaining [2] 23.8% | fluorescence ratio [3] 0.92 | inhibition [4] 0.66% | inhibition [5] 9.06% | fluorescence ratio [6] 0.88 | mean signal [7] 255 | z-score [10, 17] -0.957 | log fold change Tl+ flux (F380Y) -0.0323 | log fold change Tl+ flux (F380Y/beta1) -0.0233 | log fold change Tl+ flux (F380Y/beta2Delta) 0.0093 | log fold change Tl+ flux (F380Y/beta4) -0.0304 | log fold change Tl+ flux [1] -0.0684 | log fold change Tl+ flux (R275C) -0.0391 | log fold change Tl+ flux (R275C/beta1) 0.000543 | log fold change Tl+ flux (R275C/beta2Delta) -0.0202 | log fold change Tl+ flux (R275C/beta4) 0.00103 | log fold change Tl+ flux (R275C/Slo1WT/beta2) -0.0673
0.817: z-score [10, 18]
136%: viability [2]

COc1nc(C)nc(Cl)c1NC1=NCCN1
72.6% and 70.2%: viability [2]
0.176 and 0.122: z-score [10, 18]
inactive: parasite load remaining [2] 85.8% and 79.7% | fluorescence ratio [3] 1.09 | inhibition [4] 4.36% | inhibition [5] 5.29% | fluorescence ratio [6] 1.07 | mean signal [7] 246 | z-score [10, 17] -0.211 and 0.715 | log fold change Tl+ flux (F380Y) -0.00461 | log fold change Tl+ flux (F380Y/beta1) -0.0516 | log fold change Tl+ flux (F380Y/beta2Delta) -0.0248 | log fold change Tl+ flux (F380Y/beta4) -0.00507 | log fold change Tl+ flux [1] -0.00669 | log fold change Tl+ flux (R275C) -0.0325 | log fold change Tl+ flux (R275C/beta1) -0.0423 | log fold change Tl+ flux (R275C/beta2Delta) -0.005 | log fold change Tl+ flux (R275C/beta4) -0.00418 | log fold change Tl+ flux (R275C/Slo1WT/beta2) -0.0114

CC(=O)NC[C@H]1CN(c2ccc(N3CCOCC3)c(F)c2)C(=O)O1
-2.51 and -1.01: z-score [10, 18]
inactive: parasite load remaining [2] 99.9% and 45% | fluorescence ratio [3] 1.07 | inhibition [4] 6.73% | inhibition [5] 2.21% | fluorescence ratio [6] 1.04 | mean signal [7] 269 | fold change [8, 11] 1.08 and 0.926 | z-score [10, 17] -0.794 and 0.174 | log fold change Tl+ flux (F380Y) 0.0386 | log fold change Tl+ flux (F380Y/beta1) 0.0152 | log fold change Tl+ flux (F380Y/beta2Delta) -0.0137 | log fold change Tl+ flux (F380Y/beta4) -0.01 | log fold change Tl+ flux [1] -0.0237 | log fold change Tl+ flux (R275C) -0.0414 | log fold change Tl+ flux (R275C/beta1) 0.0265 | log fold change Tl+ flux (R275C/beta2Delta) 0.023 | log fold change Tl+ flux (R275C/beta4) 0.00539 | log fold change Tl+ flux (R275C/Slo1WT/beta2) 0.0288
74.1% and 114%: viability [2]
1.57 and 0.639: fold change [8, 12]
10400 and 9730: cell count [8, 13]
9600 and 10500: cell count [8, 14]
